Each structure is given as a SMILES string. The panel holds about 83,000 compounds, 20% with a hit somewhere; the sample as a whole holds those more often.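 Testing used 96-well plates and a 48-hour single-concentration exposure. Example: -40 means 40% of the starting cells died.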 Values without a mark were called inactive. The source made the active and inactive calls. Rule for the calls: active = growth percent below 10; inactive = the rest.

The text below walks through data of PubChem BioAssay (NCI).

Common to all, as to experiment: NCI-60 one-dose screen, 48 h (100 = growth as untreated, 0 = no growth, -100 = all killed)
Assay [1] concerns HCT-15 colon. As to conditions: 10 µM.
For assay [2], the system named is HT29 colon. The settings on record: 10 µM.
Assay [3] concerns SNB-75 CNS. The settings on record: 10 µM.
The subject of assay [4] is SNB-19 CNS. The settings on record: 10 µM.
Assay [5] relates to U251 CNS. The settings on record: 10 µM.
In assay [6] the test system is PC-3 prostate. The settings on record: 10 µM.
The test system of assay [7] is SK-MEL-5 melanoma. As to conditions: 10 µM.
Assay [8] deals with UACC-62 melanoma. As to conditions: 10 µM unless noted.
Assay [9] deals with LOX IMVI melanoma. The settings on record: 10 µM.
The subject of assay [10] is SK-MEL-28 melanoma. The settings on record: 10 µM.
For assay [11], the system named is SK-MEL-2 melanoma. The settings on record: 10 µM.
In assay [12] the test system is EKVX NSCLC. As to conditions: 10 µM.
The subject of assay [13] is SN12C renal. The settings on record: 10 µM.
Assay [14] has as its system UO-31 renal. As to conditions: 10 µM.
Assay [15] relates to TK-10 renal. The settings on record: 10 µM unless noted.
The subject of assay [16] is ACHN renal. The settings on record: 10 µM.
Assay [17] has as its system CAKI-1 renal. As to conditions: 10 µM.
Assay [18] deals with A498 renal. As to conditions: 10 µM.
For assay [19], the system named is CCRF-CEM leukemia. As to conditions: 10 µM.
Assay [20] relates to MOLT-4 leukemia. The settings on record: 10 µM.

`COC(=O)c1cccnc1`: the growth is 103% in assay [1]; 101% in assay [2]; 88.2% in assay [3]; 95.3% in assay [4]; 99.4% in [5]; 95.2% in assay [6]. The growth is 96.4% in [7]; 90.8% in assay [8]; 95.6% in assay [9]; 103% in [10]; 93.2% in assay [11]; 105% in assay [12]. In addition, the growth in assay [13] is 93.2%; in assay [14], 78.9%; in assay [15], 96.9%; in [16], 90.6%; in assay [17], 94.8%; in [18] it was 101%. In addition, the growth in assay [19] was 96.2%; in assay [20], 98.3%.

`O=C(NN=C1CCCCC1)C(=O)NN=C1CCCCC1`: the growth in [1] was 108%; in assay [2], 98.6%; in assay [3], 103%; in [4] it was 110%; in assay [5], 107%; in assay [6], 89%. Further, the growth in [7] is 99.9%; in assay [8] it was 109%; in assay [9] it was 113%; in assay [10] it was 100%; in assay [11], 91.2%; in assay [12] it was 109%. For the same compound, the growth in [13] was 106%; in [14], 95.6%; in [15] it was 99%; in assay [16] it was 109%; in assay [17] it was 110%; in assay [18], 119%. Also, the growth in assay [19] is 85.6%; in assay [20], 90.9%.

For `CC1(O)CCCCC1O` (stereo unspecified), the growth in assay [1] is 102%; in assay [2], 106%; in assay [3], 96.5%; in assay [4], 97.3%; in assay [5] it was 104%; in assay [6], 98.4%. Also, the growth was 107% in assay [7]; 96.5% in [8]; 106% in assay [9]; 113% in assay [10]; 91.8% in assay [11]; 114% in [12]. Moreover, the growth in assay [13] is 95.1%; in [14], 79.3%; in assay [15] it was 125%; in [16] it was 102%; in assay [17], 102%; in assay [19] it was 107%. Moreover, the growth in assay [20] is 103%.

Consider `CCc1ccc(/C(C#N)=C/C=C/c2ccccc2)cc1`, for which the growth was 38.7% in assay [1]; -5.6% (active) in assay [2]; 0.0202% (active) in [3]; 59.5% in assay [4]; 21.3% in assay [5]; 19% in assay [6]. Further, the growth in [7] was 9.25% (active); in assay [8], 29.6%; in assay [9] it was 44%; in assay [10] it was 51.8%; in assay [11], -12.2% (active); in [12], 52.3%. In addition, the growth in assay [13] was 53.2%; in assay [14] it was 42.9%; in [15], 16.9%; in assay [16] it was 58.3%; in assay [17], 53.7%; in [19], -5.51% (active). Besides, the growth in assay [20] is 20.7%.

`O=[N+]([O-])c1ccc(O)c(S(=O)(=O)O)c1`: the growth is 98.1% in [1]; 104% in [2]; 98.6% in [3]; 105% in assay [4]; 102% in [5]; 97.3% in [6]. Moreover, the growth in [7] is 121%; in [8] it was 97.5%; in [9], 98.2%; in assay [10], 116%; in assay [11], 108%; in assay [12], 105%. The growth in assay [13] is 90.2%; in assay [14], 116%; in assay [15] it was 121%; in assay [16] it was 95.2%; in assay [17], 95.9%; in [18], 114%. Moreover, the growth in [19] was 102%; in [20] it was 98.4%.

In the case of `O=C1C=C(O)C(=O)C=C1O`, the growth in [1] was 107%; in assay [2], 105%; in assay [3], 95.1%; in assay [4] it was 104%; in assay [5], 104%; in assay [6], 101%. The growth in assay [7] was 114%; in [8] it was 102%; in [9], 98.9%; in assay [10] it was 114%; in [11], 107%; in assay [12] it was 102%. For the same compound, the growth in [13] is 107%; in [14], 79.2%; in [15] it was 102%; in assay [16], 97.2%; in assay [17], 97.4%; in [18] it was 92.4%. Also, in assay [20], the growth was 91.3%.

In the case of `COc1ccc(C(O)c2ccccc2)cc1` (stereo unspecified), the growth in assay [1] was 100%; in assay [2] it was 105%; in assay [3] it was 96.1%; in [4] it was 105%; in [5], 94.1%; in [6], 94.7%. Besides, the growth is 99.3% in [7]; 95.3% in [8]; 86.2% in assay [9]; 105% in [10]; 112% in [11]; 101% in assay [12]. The growth in [13] was 104%; in assay [14], 81.9%; in assay [15], 101%; in [16], 106%; in assay [17], 100%; in [18] it was 102%. Moreover, the growth in [19] is 106%; in assay [20], 94.1%.

As for `Oc1ccc(Cc2ccccc2)c2cccnc12`, the growth in assay [1] is 29.2%; in [2], 84.3%; in assay [3], 21.3%; in [4] it was 19.6%; in assay [5], 12.6%; in assay [6] it was 23.4%. The growth was 3.49% (active) in assay [7]; -14% (active) in assay [8]; 4.75% (active) in [9]; 32.2% in assay [10]; 12.1% in assay [11]; 28.3% in assay [12]. Also, the growth was 20.5% in assay [13]; -14.4% (active) in assay [14]; 9.22% (active) in assay [15]; 11.5% in assay [16]; -6.16% (active) in [17]; 1.19% (active) in assay [19]. In addition, in [20], the growth is 3.7% (active).
